According to PubChem BioAssay (Tox21):
Results filed as inconclusive are left out. A number with no mark means an inactive call. Activity calls are given as the source filed them. The call rests on the fitted dose curve.

biological target: Retinoic acid receptor RXR-alpha (Homo sapiens) (UniProt P19793); assay: qHTS assay to identify small molecule agonists of the RXR signaling pathway (AID 1159527); conditions: HEK293T RXRa-UAS-bla, beta-lactamase ratio, 16 h; series mostly up to 76.8 µM; activation: at the top concentration; further: nearly all actives have a fitted effect of over 35% in size
Text: U.S. Tox21 Program National Center for Advancing Translational Sciences [NCATS] NIH Chemical Genomics Center [NCGC] U.S. Environmental Protection Agency [EPA] National Institutes of Environmental Health Sciences [NIEHS] National Toxicology Program [NTP] U.S. Food and Drug Administration [FDA] Tox21 Assay Overview: The Retinoid X receptor (RXR), a nuclear hormone receptor expressed in liver, spleen, placenta, epidermis, central nervous system. These receptors are able to form homo and heterodimers with other nuclear receptors and due to this heterodimerizing ability, RXR functions as master regulators producing diverse physiological effects. Three subtypes of RXR exist; alpha, beta and gamma. Retinoid X receptor alpha (RXR-alpha) has potential roles in metabolic signaling pathways, skin alopecia, dermal cysts, cardiac development, insulin sensitization etc. Therefore screening environmental chemicals on RXR-alpha signaling can be used for the studies focused on such therapeutic applications. For quantification of RXR-alpha ligands signaling, GeneBLAzer RXR alpha-UAS-bla HEK 293T (Life Technologies, Carlsbad, CA) cells containing a beta-lactamase reporter-gene under control of Retinoid X receptor-alpha response element were used to screen Tox21 10K library.
Tox21 Assay Protocol Summary: RXR-alpha HEK 293T cells were dispensed at 2,000 cells/6 uL of assay medium containing 2% charcoal-stripped FBS using a Multidrop Combi (ThermoFisher Scientific, Waltham, MA) dispenser. The assay was performed in black wall/clear-bottom 1536-well plates (Greiner Bio-One North America Inc. Monroe, NC). 9-cis retinoic acid was used as a positive control in the agonist mode screen. After the assay plates were incubated at 37 C and 5% CO2 for 5 hr, 23 nL of compounds dissolved in DMSO, positive controls or DMSO only were transferred to the assay plate by a Pintool station (Kalypsys, San Diego, CA). The assay plates were incubated at 37 C and 5% CO2 for 16 hr. One uL of LiveBLAzer B/G FRET substrate (Life Technologies) was added using a Flying Reagent Dispenser (Aurora Discovery, San Diego, CA) and the plates were incubated at room temperature for 2 hr. Fluorescence intensity (405 nm excitation, 460/530 nm emission) was measured using an Envision plate reader (PerkinElmer, Shelton, CT).
On the % scale 0 is the no-effect control and ±100 the full control effect; potency means the concentration at half of the fitted maximal effect.

Chain of Retinoic acid receptor RXR-alpha (Homo sapiens) (P19793 whole entry, looked up): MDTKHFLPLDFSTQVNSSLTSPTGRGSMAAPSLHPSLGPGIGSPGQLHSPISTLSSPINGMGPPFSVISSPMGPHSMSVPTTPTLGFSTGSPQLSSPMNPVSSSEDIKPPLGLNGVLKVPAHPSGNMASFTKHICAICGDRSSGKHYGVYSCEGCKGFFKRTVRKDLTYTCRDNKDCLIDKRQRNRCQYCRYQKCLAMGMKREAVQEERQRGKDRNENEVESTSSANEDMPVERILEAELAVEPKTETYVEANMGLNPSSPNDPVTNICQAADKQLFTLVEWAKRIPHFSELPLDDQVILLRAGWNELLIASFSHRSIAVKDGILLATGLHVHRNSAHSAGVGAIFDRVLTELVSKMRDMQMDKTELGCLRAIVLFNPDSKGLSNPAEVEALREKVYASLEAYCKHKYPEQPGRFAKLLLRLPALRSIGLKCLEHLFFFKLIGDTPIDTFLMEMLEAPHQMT

| SMILES | activation | Potency |
| --- | --- | --- |
| COc1cc2c(cc1OC)[C@@H]1CC(=O)[C@@H](CC(C)C)CN1CC2 | -6.9% [at 35.3 µM] |  |
| CC(S)C(=O)NCC(=O)O (stereo not given) | 6.03% [at 35.3 µM] |  |
| NCCN1CCOCC1 | -1.92% |  |
| CCOc1cc(NC(C)=O)ccc1C(=O)OC | 0.679% [at 35.3 µM] |  |
| Cc1ccccc1C(=O)Nc1ccc(C(=O)N2CCCC(N(C)C)c3ccccc32)cc1 (stereo not given) | -15.2% [at 35.3 µM] |  |
| BrCc1cccc(Oc2ccccc2)c1 | -18.7% |  |
| CC(C)C[C@H](NC(=O)CNC(=O)[C@H](Cc1ccc(O)cc1)NC(=O)[C@H](CO)NC(=O)[C@H](Cc1c[nH]c2ccccc12)NC(=O)[C@H](Cc1cnc[nH]1)NC(=O)[C@@H]1CCC(=O)N1)C(=O)N[C@@H](CCCN=C(N)N)C(=O)N1CCC[C@H]1C(=O)NCC(N)=O (stereo in doubt) | -1.73% [at 35.3 µM] |  |
| COC(=O)c1ccccc1C(=O)c1ccc(OCCN2CCCCC2)cc1 | 0.0338% [at 35.3 µM] |  |
| O=C1c2ccccc2C(=O)c2cc(S(=O)(=O)O)ccc21 | 7.48% |  |
| C=C(C)C(=O)OCC(C)(C)COC(=O)C(=C)C | -2.53% |  |
| O=C1c2cccc3c2[C@H](CCC3)CN1[C@@H]1CN2CCC1CC2 | -8.72% [at 35.3 µM] |  |
| N[C@@H](CCC(=O)N[C@@H](CS)C(=O)NCC(=O)O)C(=O)O | 2.72% [at 15.8 µM] |  |
| O=C(OCC1(COC(=O)c2cccnc2)CCCC(COC(=O)c2cccnc2)(COC(=O)c2cccnc2)C1O)c1cccnc1 | -9.43% [at 35.3 µM] |  |
| C=CCCCCCCCCCCCC | -19.3% |  |
| O=C1CC(c2ccc(Cl)cc2)CC(=O)N1 | 5% [at 35.3 µM] |  |
| Nc1ccc2cc(S(=O)(=O)O)cc(O)c2c1 | 5.28% |  |
| COCCOCCOCCOCCO | 4.45% |  |
| O=C(CS(=O)Cc1ccco1)NC/C=C\COc1cc(CN2CCCCC2)ccn1 (stereo not given) | 3.89% [at 35.3 µM] |  |
| Nc1ccc(S(=O)(=O)Nc2ccc(Cl)nn2)cc1 | 8.85% [at 35.3 µM] |  |
| CC(C)C(=O)OCc1cccc(OC(=O)[C@@H]2N3C(=O)[C@@H](NC(=O)Cc4ccccc4)[C@H]3SC2(C)C)c1 | -9.34% [at 35.3 µM] |  |

| SMILES | activation | Potency |
| --- | --- | --- |
| CCC(C)(CCC(C)C)C(=O)O (stereo not given) | 12.8% |  |
| CC(CN)CC(C)(C)CCN (stereo not given) | -5.51% [at 200 µM] |  |
| CCOC(=O)c1ncn2c1CN(C)C(=O)c1cc(F)ccc1-2 | 2.46% [at 35.3 µM] |  |
| CC(=O)Nc1ccc(S(=O)(=O)Cl)cc1 | -3.13% |  |
| COc1ccc(-c2cc(=O)c3c(O)cc(O[C@@H]4O[C@H](CO[C@@H]5O[C@@H](C)[C@H](O)[C@@H](O)[C@H]5O)[C@@H](O)[C@H](O)[C@H]4O)cc3o2)cc1O | 4.65% [at 35.3 µM] |  |
| O=C(OCc1ccccc1)C(=O)OCc1ccccc1 | 9.55% |  |
| CCO[Si](CCCS)(OCC)OCC | 5.3% |  |
| c1ccc2nccnc2c1 | 0.584% |  |
| N[C@@H](CCC(=O)Nc1ccc([N+](=O)[O-])cc1)C(=O)O | -0.73% |  |
| CC(=O)c1sc(C)nc1C | -1.94% |  |
| COC(=O)[C@@H]1[C@H]2C[C@H]3c4[nH]c5ccccc5c4CCN3C[C@@H]2CC[C@@H]1O | -0.0741% [at 35.3 µM] |  |
| CC1COc2ccccc2N1 (stereo not given) | 14.1% |  |
| CCOc1cc([N+](=O)[O-])c(OCC)cc1N1CCOCC1 | -20.1% |  |
| CC(COC(C)(C)C)OCCCO (stereo not given) |  | 11 µM (active) |
| CC(C)OC(=O)CCCCC(=O)OC(C)C | 9.89% |  |
| COC(=O)C1CC(=O)C(C(=O)OC)CC1=O (stereo not given) | 10.5% [at 6.98 µM] |  |
| On1nnc2ccccc21 |  | 4.9 µM (active) |
| Nc1cccc(O)c1 | 11.6% |  |
| CCOCCOC(=O)/C=C/c1ccc(OC)cc1 | -10.1% [at 35.3 µM] |  |
| NNc1nnc(NN)c2ccccc12 | 10.1% [at 35.3 µM] |  |
